ATXN2 expr inh: Primary qHTS for Inhibitors of ATXN expression; actives 0.72% (n = 360,000); Potency, µM (series often up to 57 µM), actives largely listed as inhibitors; HEK-293 ATXN2-luciferase reporter, luminescence, 24 h; AID 1745845, 2022; note: nearly all actives have a fitted effect of over 55% in size
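qHTS (up to 57 uM final) was run with 24 h compound exposure of reporter cells at 37 °C. Each well was multiplexed: SteadyGlo luminescence measured ATXN2-luciferase expression after a fluorogenic Gly-Phe-AFC viability readout (25 uM final).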
ATXN viability: Viability Counterscreen for Primary qHTS for Inhibitors of ATXN expression | actives 0.49% (n = 400,000) | Potency, µM (series often up to 56.7 µM), hits mostly cytotoxic | S2 cells (HEK-293 line with an ATXN2-luciferase reporter) viability, CellTiter-Fluor protease fluorescence, 24 h; note: nearly all actives have a fitted effect of over 40% in size
TGFb inhibitor: qHTS for Inhibitors of TGF-b; HepG2 CAGA-GFP TGF-b/SMAD3 reporter, GFP fluorescence, 18 h; TGF-beta stimulated, 500 pg/mL final; Potency, µM (doses to about 46.1 µM), usual class: inhibitors; actives 1.2% (n = 410,000); AID 588855, 2011; note: nearly all actives have a fitted effect of over 65% in size
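HEPG2 CAGA-GFP reporter cells (1000/well, DMEM with 1% FBS) received compounds, then recombinant TGF-beta at 500 pg/mL final for 18 hours at 37 degrees C. Per-cell GFP summed per well was normalised to unstimulated and stimulated DMSO controls before curve fitting.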
Nrf2 block: Nrf2 qHTS screen for inhibitors | A549 ARE-Fluc reporter, luciferase luminescence, 18-24 h | actives 2.1% (n = 360,000) | AID 504444, 2011 | Potency, µM (series often up to 46 µM), hits mostly inhibitors; note: nearly all actives have a fitted effect of over 60% in size
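Quantitative HTS in A549 cells stably bearing an antioxidant response element-firefly luciferase construct. Inhibition of Nrf2-driven transcription was scored by luminescence after 18-24 h of compound exposure at 37 °C.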
A549 tox: Nrf2 qHTS screen for inhibitors: counterscreen for cytotoxicity; A549 ARE-Fluc cells, CellTiter-Fluor viability, 18-24 h; Potency, µM (doses to about 46 µM), actives largely listed as inhibitors; actives 0.16% (n = 390,000); AID 504648, 2011
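A549 ARE-Fluc cells in 5% FBS OPTI-MEM, 5000 cells/well, rested 2 h then exposed to compounds in concentration-response for 18-24 h at 37 °C. Viability by CellTiter-Fluor fluorescence (Ex 405/Em 525) after 30 min; luciferase luminescence (BugLite, 15 min, RT) read afterwards.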
HepG2 tox: qHTS for Inhibitors of TGF-b: Cytotox Counterscreen; HepG2 CAGA-GFP viability, ATP luminescence, 18 h; Potency, µM (series often up to 46.1 µM), most hits filed as cytotoxic; actives 0.76% (n = 410,000)
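HepG2 CAGA-GFP cells (1000/well, DMEM with 1% FBS) received compound, then TGF-beta at 500 pg/mL final, and were incubated 18 hours at 37 degrees C. Viability was read by CellTiter-Glo luminescence. Media-only wells were set as complete cell-killing and DMSO as no toxicity.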
A number is an active result; 0 = inactive; ? = inconclusive; - = no result shown; [ ] = remark or other dose. The list is not random: actives were taken first. Their share in the collection is about 3.8%. Calls come from the whole dose curve; as a rule, active = well fitted curve in the direction sought with a large enough effect; inconclusive = small, poorly fitted or top-dose-only effect, or another doubt; inactive = no such curve, though single readings can be large; an effect the other way counts as inactive or inconclusive.

SMILES	ATXN2 expr inh	ATXN viability	TGFb inhibitor	Nrf2 block	A549 tox	HepG2 tox
O=C(O)CSc1ncnc2sc(-c3ccccc3)cc12	0	0	0	0	0	0
COc1ccccc1C(=O)Nc1nc2ccc(S(C)(=O)=O)cc2s1	0	?	0	?	0	0
Cc1ccc(NCCCn2cnc(C(=O)Nc3ccc(C)c(C)c3)n2)cc1C	0	0	0	0	0	0
O=C(Nc1ccc2oc(=O)ccc2c1)c1ccc(-c2cccc(Cl)c2)o1	?	?	0	18.4µM	0	0
CCCCN(C(=O)c1cc(S(=O)(=O)N2CCOCC2)ccc1F)c1c(N)n(CCCC)c(=O)[nH]c1=O	0	0	0	0	0	0
CSc1cccc(NC(=O)CN2C(=O)COc3ccc(Cl)cc32)c1	?	0	0	16µM	0	0
Cc1cc(S(=O)(=O)N2CCOCC2)ccc1OCC(=O)Nc1ccc(Br)cc1F	0	0	0	0	0	0
O=C(C[C@H]1C[C@H](C(=O)N2CCOCC2)[C@@]2(CCC3CCCC3)c3[nH]c4ccc(Cl)cc4c3CCN2C1=O)NCCCn1ccnc1	?	-	11µM	0	0	0
Cc1ccc(CNc2nc3c([nH]2)c(=O)n(C)c(=O)n3C)cc1	0	0	0	9.2µM	0	0
Cc1ccc(/C=C2\SC(=S)N(CCCC(=O)NNC(=O)c3ccccc3O)C2=O)cc1	-	0	0	10µM	0	0
CC1CN(CC(O)COc2ccc(C(C)C)cc2)CC(C)O1 (centres undefined)	0	0	0	0	0	0
COc1ccc(OC2CCN(S(=O)(=O)c3ccc(C(C)=O)cc3)CC2)cc1	0	0	0	21µM	0	0
Cc1ccc(C(C)(O)CS(=O)(=O)Cc2ccccc2Cl)cc1 (centres undefined)	0	0	0	0	0	0
[O-]/C(=C(\C(=S)Nc1ccc(SC(F)F)cc1)[n+]1ccccc1)c1cc(Cl)ccc1Cl	0	0	0	20.6µM	?	0
COc1ccc(-c2oc(NC(=O)CCl)c(C#N)c2-c2ccc(OC)cc2)cc1	18µM	-	0	0	0	13µM
O=C(CN(c1cccc(C(F)(F)F)c1)S(=O)(=O)c1ccccc1)Nc1cccc(Cl)c1	?	?	?	-	?	0
N#Cc1ccccc1COc1cccc2c1CCCC2O (centres undefined)	0	0	0	0	0	0
CCc1nn(CC(=O)NCc2ccc(OC)c(OC)c2)c(=O)c2cc3sc(C)cc3n12	-	-	0	0	0	0
CCCCN(CCCNC(=O)c1ccc2c(c1)NC(=O)CN2C)c1ccccc1	-	18µM	?	-	-	16µM
c1coc(CNc2nc(N3CCCCC3)nc3ccccc23)c1	?	?	10µM	?	?	0
Cc1nc(N2CCC(C)CC2)c2c(C)c(C(=O)Nc3ccc(C(F)(F)F)cc3)sc2n1	0[11.3 µM]	0	0	21µM	?	0
CCc1nc2c(OCc3cc(Cl)cc(Cl)c3)cccn2c1N(C)C(=O)CC(C)C	?	?	?	-	-	0
O=C(NCc1ccccc1)c1cc(C2COCCN2C(=O)OCCF)on1 (centres undefined)	0	0	0	-	-	0
CC(=O)Oc1c(C)cc(Cl)cc1C(=O)Nc1ccc([N+](=O)[O-])cc1Cl	?	28.2µM	?	1.64µM	2.59µM	0
O=C(NNC(=O)c1ccccc1OCc1ccccc1)c1ccccc1O	?	0	0	0	0	0
SMILES	ATXN2 expr inh	ATXN viability	TGFb inhibitor	Nrf2 block	A549 tox	HepG2 tox
CCOC(=O)N1CCC(NC(=O)c2ccc3c(c2)N=C(C)c2ccccc2S3)CC1	0	0	0	21µM	0	0
COc1cc(NC(=O)c2cc3c(C)nc4ccccc4c3o2)cc(OC)c1OC	0	?	0	0	0	0
CNC(=O)N(O)C1N(/N=C/c2ccc(N(C)C)cc2)C(=S)SC1(C)C (centres undefined)	0	0	0	0	0	0
Oc1cccc(C(O)CNCc2ccc(OCc3ccc(Cl)cc3Cl)cc2)c1 (centres undefined)	0	0	?	0	0	0
CC1CCCCN1CC(O)COCc1ccccc1 (centres undefined)	0	0	0	0	0	0
COc1ccc(-c2csc(NC(=O)c3cccc(S(=O)(=O)N4CCN(C)CC4)c3)n2)cc1	-	-	?	15µM	0	0
Cc1cc(Nc2cccc(C(F)(F)F)c2)nc2ccc(NC(=O)c3cncc(Br)c3)cc12	-	-	?	20.6µM	0	10µM
COc1ccc(C2=Nc3ccccc3NC(=O)C2N(C(=O)c2cnc(C)cn2)c2ccc(N3CCOCC3)cc2)cc1 (centres undefined)	0	?	0	-	-	0
N=c1nc2n(cc1F)C1OC(CO)C(O)C1O2 (centres undefined)	0	?	0	0.13µM	?	0
COc1cccc(CNc2nc3cc(-c4cnn(Cc5ccccc5)c4)sc3c(=O)n2C)c1	0	0	0	-	-	0
COc1ccc(/C=C2\C(=O)N(c3c(Cl)cc(Cl)cc3Cl)N=C2NC(=O)c2cccc([N+](=O)[O-])c2)cc1	31.6µM	-	0	0	0	0
CC[C@@H](C)[C@H](CN[C@H](CNC)C(C)C)NC[C@@H](C)c1ccc(CC(C)C)cc1	28µM	-	?	0	0	0
Oc1ccc(-c2nc3ccc4ccccc4c3c3c2CCC3)cc1O	0	0	0	0	0	25µM
CC(=O)Nc1nc2ccccc2n1Cc1ccc(Cl)cc1	18µM	25µM	?	?	0	0
CC1CCN(S(=O)(=O)c2ccc3c4c2CC(=O)N4CC(C)S3)CC1 (centres undefined)	?	-	0	21µM	0	0
COc1ccc(CNC(=O)CN2C(=O)C(c3ccccc3)Oc3cccnc32)cc1 (centres undefined)	0	0	0	23.1µM	?	0
CC1=CC(C)(C)Nc2ccc(OC(=O)CN3C(=O)CCC3=O)cc21	?	0	0	?	0	15.8µM
COC(=O)N1C(=O)[C@@](c2ccc(OC)cc2)(C(C)C)N1C(=O)OC	0	?	?	?	?	0
O=C(Cc1ccccc1)Nc1sc2c(c1C(=O)Nc1cccc(Cl)c1)CCCC2	-	-	-	0	0	-

Screening data (PubChem BioAssay)
